A selection: hits, their analogues and other compounds. The true share with any hit is near 1.5%.
UCHL1 inh: inhibitors of human UCHL1 deubiquitinase; inhibition, % at 20 µM; purified UCHL1, Ub-rhodamine cleavage fluorescence; 0.2% of 47,000 active
Target sequence (P09936 whole entry, looked up): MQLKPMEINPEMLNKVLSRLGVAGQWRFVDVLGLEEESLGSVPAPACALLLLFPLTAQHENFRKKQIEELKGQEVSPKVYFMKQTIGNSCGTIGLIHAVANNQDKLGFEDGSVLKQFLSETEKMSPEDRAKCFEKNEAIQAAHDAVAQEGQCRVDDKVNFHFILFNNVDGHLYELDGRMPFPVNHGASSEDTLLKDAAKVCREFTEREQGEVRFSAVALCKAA
USP7 inh: inhibitors of human USP7 deubiquitinase; Ubiquitin carboxyl-terminal hydrolase 7 (Homo sapiens), Q93009; purified USP7, Ub-rhodamine cleavage fluorescence; inhibition, % at 20 µM; 0.3% of 47,000 active
OTUD3 inh: inhibitors of human OTUD3 deubiquitinase. OTU domain-containing protein 3 (Homo sapiens), Q5T2D3. purified OTUD3, Ub-rhodamine fluorescence, 2 h. inhibition, % at 25 µM. 0.7% of 47,000 active
Target sequence (Q5T2D3 whole entry, looked up, the tested form may be a part): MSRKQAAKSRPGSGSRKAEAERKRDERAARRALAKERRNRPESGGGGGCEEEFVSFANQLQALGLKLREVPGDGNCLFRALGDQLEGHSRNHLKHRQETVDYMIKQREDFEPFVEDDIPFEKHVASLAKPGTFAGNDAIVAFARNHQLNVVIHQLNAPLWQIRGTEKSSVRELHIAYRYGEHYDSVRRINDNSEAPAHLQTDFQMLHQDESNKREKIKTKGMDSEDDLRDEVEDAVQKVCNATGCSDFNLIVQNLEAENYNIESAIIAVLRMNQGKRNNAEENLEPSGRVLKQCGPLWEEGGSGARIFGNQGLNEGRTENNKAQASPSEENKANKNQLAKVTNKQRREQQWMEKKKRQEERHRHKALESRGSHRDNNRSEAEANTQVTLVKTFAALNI
USP10 block: inhibitors of human USP10 deubiquitinase; Ubiquitin carboxyl-terminal hydrolase 10 (Homo sapiens), Q14694; purified USP10, Ub-rhodamine fluorescence, 60 min; inhibition, % at 20 µM; 1.1% of 47,000 active
Numbers without * were called inactive. Cut-off read from the data, not from the text of the source: active = inhibition above about 30%; inactive = the rest.

SMILES	UCHL1 inh	USP7 inh	OTUD3 inh	USP10 block
O=C(c1ccc(F)cc1Cl)N(c1ccccn1)C1CCCCC1	5.2	-13.8	3.8	4.9
CCOc1ccc(NC(=O)Cn2c(=O)n(CC(=O)NCc3ccc(C)cc3)c(=O)c3sccc32)cc1	5.1	13.5	20.3	18.1
COC(=O)c1ccccc1NC(=O)Cn1c(=O)n(CCCC(=O)NCc2ccco2)c(=O)c2ccccc21	3.1	11.2	67.9*	54.1*
Cc1cccc(C(=O)NCc2nc3ccccc3n2Cc2ccccc2C)c1	3.0	-25.0	2.4	5.0
CCc1ccc(-n2c(C)cc(/C=C3\C(=N)N4N=CSC4=NC3=O)c2C)cc1	6.2	-179.8	-120.9	40.1*
COc1ccc(NC(=O)Cn2c(=O)n(CC(=O)NCc3ccc(C)cc3)c(=O)c3sccc32)cc1OC	10.5	8.7	31.6*	12.7
Cc1ccc(Nc2nc(NCc3ccco3)c3ccccc3n2)cc1	10.4	12.3	35.4*	9.2
Cc1ccc(Cl)cc1NC(=O)c1cc(-c2ccccn2)n[nH]1	2.1	17.4	-7.6	22.8
O=C(CCn1c(=O)c2ccccc2n(CC(=O)OCc2ccccc2)c1=O)NCc1ccc2c(c1)OCO2	-1.8	5.6	9.0	47.8*
O=C(Nc1ccc(Cl)cc1)c1cc(-c2ccccn2)n[nH]1	4.3	8.4	8.6	2.0
COCCNC(=O)Cn1c(=O)n(Cc2ccc(C(=O)NCc3ccc(C)cc3)cc2)c(=O)c2ccccc21	5.8	-13.6	47.5*	26.9
O=C(CCCCCn1c(=O)c2sccc2n(CC(=O)c2ccc(Cl)c(Cl)c2)c1=O)NCc1ccc2c(c1)OCO2	-1.8	13.0	19.0	46.1*
O=C(Nc1ccc(-n2nnc(C(=O)N3CCCC3)n2)cc1)c1ccc(F)cc1Cl	3.7	7.6	5.1	12.3
O=C(Cn1cnc(-c2noc(-c3ccccc3)n2)c1)Nc1ccccc1	29.3	18.0	-2.1	42.0*
C[C@@H]1/C=C/CC/C=C/C(=O)[C@H](C)[C@@H]2CC[C@@H](C)[C@@](O)(O2)C(=O)C(=O)N2CCCC[C@H]2C(=O)O[C@H]([C@H](C)C[C@@H]2CC[C@@H](O)[C@H](O)C2)CC1	8.8	11.0	43.2*	8.3
O=C(Cn1c(=O)n(Cc2ccc(C(=O)NCc3ccco3)cc2)c(=O)c2ccccc21)Nc1ccc2c(c1)OCCO2	3.7	-8.8	28.4	41.0*
O=C(OCC(=O)N1CCC(Cc2ccccc2)CC1)c1ccccc1C(=O)c1ccccc1	3.6	8.0	2.2	4.8
CCOc1ccccc1NC(=O)Cn1c(=O)n(CCCC(=O)NCc2ccc(C)cc2)c(=O)c2sccc21	6.2	35.9*	13.4	56.1*
CCCn1c(=O)c(-c2ccc(C(=O)NCc3ccc(OC)cc3)cc2)nc2cccnc21	4.6	30.7*	22.7	33.3*
Cc1nn(-c2ccc(F)cc2)c(C)c1S(=O)(=O)N1CCC(C)CC1	4.7	5.2	20.9	4.9
Nc1ccc2oc(-c3cccc(-c4nc5cc(N)ccc5o4)n3)nc2c1	22.9	29.6	39.7*	37.3*
O=c1[nH]c2c(cc1CNc1ccc(Cl)cc1)c(-c1cccc(F)c1)nn2-c1ccccc1	-1.3	14.4	-7.5	4.9
O=C(Nc1c2c(nn1-c1ccc([N+](=O)[O-])cc1)CS(=O)(=O)C2)c1cccs1	3.5	-4.4	18.2	5.3
c1cncc(-c2cnc3sc(NCc4ccc5c(c4)OCO5)nn23)c1	3.0	3.7	60.4*	30.4*
COc1ccccc1CNC(=O)c1ccccc1-c1ccccc1	-0.3	-31.9	0.4	-6.8
SMILES	UCHL1 inh	USP7 inh	OTUD3 inh	USP10 block
CS(=O)(=O)n1nc(NCc2ccc(F)cc2)nc1NCc1ccc(F)cc1	2.1	-101.2	33.5*	2.6
CN(C(=O)Cn1c(=O)n(CCC(=O)NCc2ccc3c(c2)OCO3)c(=O)c2ccccc21)C1CCCCC1	0.0	-13.5	12.3	-0.6
c1ccc2c(N3CCCC3)nnc(-c3nc(C4CC4)no3)c2c1	1.4	-13.7	3.0	3.7
CO[C@H](C[C@H](C)[C@H](O)/C=C/C=C/CNC(=O)C(C)(C)[C@@H](O)/C(C)=C/C=C/C=C/Cc1cnco1)[C@]1(O)[C@@H](C)C(=O)N(C)[C@]12C(=O)OC2C (stereo not given in full)	-32.5	-29.6	-53.4	-6.4
O=C1OC2CC1N(C(=O)c1ccc(OC(F)(F)F)cc1)C2 (stereo not given)	-1.3	-5.4	-0.1	-0.3
CC(C)CCN1Cc2c(C(=O)N3CCCC3)ncn2-c2ccccc2S1(=O)=O	-0.9	-4.7	7.6	-1.1
Cc1cccc2nc(CSc3nc4ccc([N+](=O)[O-])cc4[nH]3)cn12	4.6	10.6	9.1	60.5*
CSc1ncccc1C(=O)N1CCCn2nc(-c3ccncc3)cc2C1	0.1	4.0	13.2	0.3
COCCCNC(=O)c1ccc(Cn2c(=O)c3ccccc3n(CC(=O)NCc3ccco3)c2=O)cc1	-10.9	-2.2	-16.7	-2.1
O=C(Cn1cnc(-c2noc(-c3cccc(F)c3)n2)c1)Nc1ccccc1	6.3	5.2	-2.7	27.5
COc1ccc(Cl)cc1NC(=O)c1cc(-c2ccccn2)n[nH]1	13.3	57.5*	0.0	47.0*
Cc1cccc(OCC(=O)NCc2cc(-c3ccccc3F)on2)c1	7.7	0.9	16.2	6.9
O=C(CCc1nnc2n(Cc3ccccc3)c(=O)c3ccccc3n12)NCc1ccc2c(c1)OCO2	-1.2	-8.6	10.6	43.7*
Nc1nc(N2CCC3(CC2)OCCO3)ncc1C(=O)NCc1ccccc1F	-5.2	-5.1	-8.7	-4.6
CN(C)c1ccc(CNc2nn3c(-c4cccnc4)cnc3s2)cc1	2.7	4.0	40.2*	7.4
O=C(Cn1c(=O)n(Cc2ccc3c(c2)OCO3)c(=O)c2ncccc21)NCc1ccccc1	7.2	1.2	43.6*	-0.8
O=c1[nH]c2c(cc1CNc1ccc(Oc3ccccc3)cc1)c(-c1ccc(F)cc1)nn2-c1ccccc1	40.5*	50.0*	-11.3	62.7*
Cc1ccc(CNC(=O)CCCn2c(=O)c3sccc3n(CC(=O)Nc3cc(Cl)ccc3C)c2=O)cc1	-0.7	18.7	40.2*	28.0
O=[N+]([O-])c1ccc(C(O)CN2CCN(Cc3ccccc3)CC2)cc1 (stereo not given)	79.1*	0.0	8.1	0.6
O=C(c1ccc(Cl)cc1)N(c1ccccn1)C1CCCCC1	10.9	51.6*	43.7*	70.7*
CC[C@@H](C(=O)[C@@H](C)[C@@H](O)[C@H](C)CCc1ccc(C)c(O)c1C(=O)O)[C@@H]1O[C@](CC)([C@H]2CC[C@](O)(CC)[C@H](C)O2)C[C@@H]1C	2.0	22.8	13.1	60.3*
O=C(c1cc2cc(F)ccc2s1)N1CCCC1c1ccc2c(c1)OCCCO2 (stereo not given)	-9.8	-16.4	-32.7	-3.4
Cc1ccc(NCc2cc3c(-c4cccc(F)c4)nn(-c4ccccc4)c3[nH]c2=O)cc1C	18.1	51.3*	-95.0	36.1*
COc1ccccc1CNC(=O)c1ccccc1OCc1ccccc1Cl	6.1	-12.7	30.4*	12.3
COC(=O)c1cc(O)cc(OC)c1C(=O)c1c(O)c(Cl)c(C)c(Cl)c1O	-0.7	2.6	4.8	1.6
SMILES	UCHL1 inh	USP7 inh	OTUD3 inh	USP10 block
CCn1c(C(=O)O)c(CNCc2cccs2)c2ccc(C)cc21	-3.9	0.5	-3.2	0.1
N#Cc1cccc(NC(=O)c2[nH]nc3c2COc2ccccc2-3)c1	1.2	13.1	-8.9	41.1*
O=C(Cn1c(=O)c2sccc2n(Cc2ccc([N+](=O)[O-])cc2)c1=O)NCCc1ccccc1	4.7	7.4	24.4	38.5*
O=C(Nc1cccc(N2CCCCC2=O)c1)c1ccccc1C(F)(F)F	1.2	4.0	3.8	0.5
COC(=O)c1c(OC)cc2c(c1C)Oc1c(Cl)c(O)c(Cl)c(C)c1C(=O)O2	3.0	7.9	6.7	31.9*
CO[C@H]1C[C@@H]2CC[C@@H](C)[C@@](O)(O2)C(=O)C(=O)N2CCCC[C@H]2C(=O)O[C@@H]([C@H](C)C[C@@H]2CC[C@@H](O)[C@H](OC)C2)CC(=O)[C@H](C)/C=C(\C)[C@@H](O)CC(=O)[C@H](C)C[C@H](C)/C=C/C=C/C=C/1C	9.7	15.1	-3.7	5.6
COc1ccc(-c2nn(-c3ccccc3)c3[nH]c(=O)c(CNCc4cccs4)cc23)cc1OC	-2.6	4.1	-13.0	-10.2

Bioassay records from PubChem BioAssay.
